PubChem BioAssay (NCI)
Compounds without any hit were thinned out: in the full panel of roughly 79,000, 15% have a hit. Unmarked numbers belong to inactive results. Calls of active or inactive are those of the source. Rule as the data show it: active = growth inhibition above about 70%; inactive = the rest.

Tests used:
[1] = NCI Yeast Anticancer Drug Screen. Data for the rad50 strain (AID 155);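 also: 0% = growth of vehicle-only cultures of the same strain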; settings: S. cerevisiae rad50 strain growth inhibition; at 50.0 µM; stronger effect = higher value
Summary of the method: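 Growth of the mutant yeast was measured after compound exposure and referenced to vehicle-treated cultures.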

[2] = NCI Yeast Anticancer Drug Screen. Data for the mec2-1 strain (AID 157); settings: S. cerevisiae mec2-1 strain, at 50.0 µM, stronger effect = higher value
Summary of the method: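 Compounds were applied to mec2-1 yeast cells. Their growth was then compared with that of vehicle-treated cultures to give growth inhibition.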

[3] = NCI Yeast Anticancer Drug Screen. Data for the sgs1 mgt1 strain (AID 161);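 also: 0% = growth of cultures given vehicle only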; settings: S. cerevisiae sgs1 mgt1 strain, at 50.0 µM, stronger effect = higher value
Summary of the method: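 Yeast cells carrying a defined DNA-repair defect were exposed to test compounds. Growth inhibition was measured relative to vehicle-treated controls.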

[4] = NCI Yeast Anticancer Drug Screen. Data for the cln2 rad14 strain (AID 165);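 also: 0% = growth equal to vehicle treated cultures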; settings: S. cerevisiae cln2 rad14 strain, at 50.0 µM, stronger effect = higher value
Summary of the method: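 Strain: cln2 rad14 yeast, altered in cell cycle control and DNA damage repair. Read-out: growth inhibition vs vehicle.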

[5] = NCI Yeast Anticancer Drug Screen. Data for the bub3 strain (AID 167); settings: S. cerevisiae bub3 mutant strain, at 50.0 µM, stronger effect = higher value
Summary of the method: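 Whole-cell yeast assay. The mutant strain was incubated with compounds, and growth inhibition was determined by comparison with vehicle-treated cells.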

[6] = NCI Yeast Anticancer Drug Screen. Data for the mlh1 rad18 strain (AID 175); settings: S. cerevisiae mlh1 rad18 strain growth inhibition; at 50.0 µM; stronger effect = higher value
Summary of the method: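 A repair-deficient yeast strain is exposed to test compound, and growth is scored relative to vehicle-treated controls.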

SMILES	growth inhibition [1]	growth inhibition [2]	growth inhibition [3]	growth inhibition [4]	growth inhibition [5]	growth inhibition [6]
CC1ON2CCCC2[C@H]1C(=O)N1C2CC3CCC2(CS1(=O)=O)C3(C)C (stereo partly specified)	-4.35%	2.9%	-28.6%	-0.35%	19.4%	-36.7%
CC(C)(C)c1cc2c(OP(c3ccccc3)c3ccccc3)c(c1)Cc1cc(C(C)(C)C)cc(c1OP(c1ccccc1)c1ccccc1)Cc1cc(C(C)(C)C)cc(c1OP(c1ccccc1)c1ccccc1)Cc1cc(C(C)(C)C)cc(c1OP(c1ccccc1)c1ccccc1)C2	-11.8%	-25.9%	-38.5%	-5.15%	-18.7%	-14.2%
CCCN1c2c3c(O)c4c(O)c(C)c5c(c4c2O)C(=O)C(C)(O/C=C/C(OC)C(C)C(OC(C)=O)C(C)C(O)C(C)C(O)C(C)/C=C/C=C(/C)C(=O)N3C1C)O5 (stereo unspecified)	22.6%	35.9%	44%	37.2%	19%	18.2%
Nc1ccc(O)cc1	15.2%	7.5%	39%	9.35%	3.45%	14.9%
O=Cc1cccc(/C=N/Nc2nnc(N/N=C/c3cccc(C=O)c3)c3ccccc23)c1	30.6%	26.5%	35.5%	33.1%	-3.2%	17.1%
O=C1c2ccccc2-c2nnsc21	-20.7%	-14.4%	2.3%	-12.6%	-6.2%	19.5%
Cc1ccccc1C1=CCCCCC1	-5.15%	-17.6%	-2.8%	0.75%	-7.65%	-9.8%
CC1=C(C(=O)CC(=O)C(=O)Nc2cccc(Cl)c2C)Sc2ccccc2N1	-18.8%	-8.1%	-31.4%	19.1%	-13.6%	-10.6%
CC1CP(=O)(Cc2ccccc2)C(C)(c2ccccc2)C1=O (stereo unspecified)	-18.4%	-0.95%	31.4%	-4.2%	40.2%	-6.5%
CC1CCC(C(C)C)C(OC(=O)c2ccccc2O)C1 (stereo unspecified)	16.1%	6.9%	-11.3%	33.5%	12%	35.5%
O=C(c1ccccc1)C1C(c2ccccc2)C=CC(c2ccccc2)C1C(=O)c1ccccc1 (stereo unspecified)	-18.4%	-11.3%	-9%	-4.55%	3.2%	-22.6%
CC(C)c1cccc(C(C)C)c1NC(=O)OC1CCCCC1	-11.7%	-22.8%	8.2%	20.2%	-1.6%	-2.85%
COCCCN1CC(=O)N2Cc3ccccc3CN2C(=O)C1	-9.15%	-13%	-15.2%	-3.6%	2.95%	-4.6%
O=C(Nc1ccccc1)C1C2C=CC(CC2)C1C(=O)Nc1ccccc1 (stereo unspecified)	-0.25%	4.95%	7.7%	-10.2%	-11.5%	-13.6%
NC(CCc1ccc2c(c1)OCO2)C(=O)O (stereo unspecified)	5.35%	-11.8%	-3.55%	-47%	-5.8%	22.9%
Cc1ccc(SCC(OCn2cnc3c(Cl)nc(N)nc32)[C@H](C)F)cc1 (stereo partly specified)	32.2%	23.4%	56.5%	24.9%	66%	-50.9%
CCCCNc1nc2nc[nH]c2c(=O)[nH]1	-5.45%	-6.3%	-13.2%	-2.25%	-29.1%	-48%
CC(C)(C)[C@@H]1NC(=O)CN1C(=O)OCc1ccccc1	-22.1%	-35.2%	-51.9%	-17.1%	26.9%	-11.1%
O=C(O)c1sccc1Cc1ccsc1	-6.85%	-10.8%	-8.65%	-27.6%	-25.9%	5%
CCOC(=O)CCC(=O)OCC	21.6%	7.05%	0%	16.9%	9.85%	10.6%
CCC1CCC(OC(=O)Nc2cccc3ccccc23)CC1 (stereo unspecified)	12.2%	-26.1%	-5.35%	3.7%	4.85%	-10.4%

SMILES	growth inhibition [1]	growth inhibition [2]	growth inhibition [3]	growth inhibition [4]	growth inhibition [5]	growth inhibition [6]
O=S1(=O)c2ccccc2N2CCCc3cc(Cl)cc1c32	-49.9%	-23.1%	-41.7%	-3.35%	-8.9%	-4.15%
CCOC(=O)[C@H]1CS[C@]2(c3ccco3)CC(=O)N12	14.4%	8.1%	-12.6%	-36.2%	1.6%	44.1%
C=CCNc1nc2c(s1)CCc1cc(OC)c(OC)cc1-2	30.1%	10.6%	12%	29.4%	15.2%	61.6%
O=C(COc1ccc2c(=O)cc(-c3ccc(Cl)cc3)oc2c1)N1CCN(c2ccccc2)CC1	9.15%	7.05%	-8.8%	29.1%	3.95%	10.9%
Cc1ccccc1NC(=O)Nc1ccc(Nc2ccccc2)cc1	-6.5%	32.2%	9.95%	-11.6%	5.95%	25.5%
CN1CCC2(CC1)C(=O)N(NC(N)=O)C(=O)C2c1ccccc1 (stereo unspecified)	15%	2.15%	5.7%	1.2%	1%	13.8%
COc1ccc(C(O)(c2ccc(OC)cc2)c2ccccc2Cc2ccccc2OC)cc1	-61.6%	1.65%	-22.3%	-20.6%	0.65%	-21.4%
CC1(C)OCC(C2CCC3(C)C4=CCC5C(C)(C)C(O)CCC5(C)C4CCC23C)CC(O)C1O (stereo unspecified)	59.6%	57%	72.3% (active)	76.5% (active)	64.8%	31.9%
Cn1ncc(C(=O)O)c1[N+](=O)[O-]	6.85%	-14.5%	8.35%	-37.6%	-6.2%	5.25%
C=C(C)COB(OCC(=C)C)OCC(=C)C	-6.3%	-25.4%	-2.25%	1.95%	-10.8%	-16.2%
COc1ccc(CC(CN)P(=O)(O)O)cc1 (stereo unspecified)	29.3%	4.2%	8.5%	4.45%	15.1%	4%
O=C(c1ccccc1)c1cc(Cl)ccc1NCn1nnc2ccccc21	-47.9%	-22.1%	-40.8%	-21.8%	-49.5%	-30.1%
CCN(CC)CCc1c2c(nc3ccccc13)C(=O)c1cccnc1C2=O	84.3% (active)	66.3%	84% (active)	74.4% (active)	79.2% (active)	-21.5%
Cc1cc2c(c(S(=O)(=O)c3ccccc3[N+](=O)[O-])c1)NCCC2	2.95%	-36%	3.3%	-23.4%	14.8%	-15.8%
NS(=O)(=O)c1ccc(NC(=O)CCl)cc1	6.5%	-6.8%	-1.9%	11.7%	3.3%	-15.9%
CCOC(=O)CCc1cn2cc(Br)nc(OC)c2n1	-18.6%	-38%	14.6%	19.9%	3.7%	-13.6%
CC(C)c1cc(CN(C)C)c(O)c(C(C)(C)C)c1	-25.4%	23.2%	-43.5%	-40%	-14.3%	-8.3%
O=[N+]([O-])c1nccn1CC(O)CN1CCCCC1 (stereo unspecified)	5.95%	-1.15%	16.8%	-4.85%	-7.85%	18.9%
CC(N)(CCSCP(=O)(O)O)C(=O)O (stereo unspecified)	-22.1%	-7.4%	-19.5%	-26.9%	-7.45%	-27.4%
OCCO	-26.4%	-24.1%	-49.3%	-31.6%	-32%	-30.6%
